In ChEMBL document CHEMBL2218924, “A broad activity screen in support of a chemogenomic map for kinase signalling research and drug discovery” (Biochem J, 2013):

Target: Tyrosine-protein kinase Lck (Homo sapiens) (UniProt P06239)
Conditions: at 10 µM

Sequence of Tyrosine-protein kinase Lck (Homo sapiens) (P06239 2-509 limits assumed): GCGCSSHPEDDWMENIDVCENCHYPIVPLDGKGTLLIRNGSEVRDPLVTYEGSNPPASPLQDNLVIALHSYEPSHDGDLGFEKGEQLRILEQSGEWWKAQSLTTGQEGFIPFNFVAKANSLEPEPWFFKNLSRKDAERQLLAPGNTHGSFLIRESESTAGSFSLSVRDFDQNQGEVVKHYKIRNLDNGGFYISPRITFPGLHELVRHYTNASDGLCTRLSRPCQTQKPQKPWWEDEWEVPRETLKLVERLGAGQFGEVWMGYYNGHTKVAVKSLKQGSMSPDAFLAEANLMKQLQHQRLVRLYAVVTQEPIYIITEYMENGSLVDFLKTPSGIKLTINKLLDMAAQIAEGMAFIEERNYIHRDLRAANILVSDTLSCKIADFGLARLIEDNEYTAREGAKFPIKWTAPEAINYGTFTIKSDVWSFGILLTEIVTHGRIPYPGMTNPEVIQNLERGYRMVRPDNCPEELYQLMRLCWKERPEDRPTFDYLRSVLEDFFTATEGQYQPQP

Row | Compound | residual activity
1 | COc1cc2ncnc(Nc3ccc(Oc4ccccc4)cc3)c2cc1OC | 0%
2 | Oc1c2ccccc2c2c3c(cccc13)N=N2 | 43%
3 | Cc1nc2cc3nc(-c4cccs4)cnc3cc2n1C | 48%
4 | Cn1nc2c3c(cccc31)C(=O)c1ccccc1-2 | 86%
5 | CO[C@H]1[C@@H](OC)C[C@H](C)[C@@H](OC)C2=CC(=O)C=C(NC(=O)/C(C)=C/C=C/[C@H](OC)[C@@H](OC(N)=O)/C(C)=C/[C@@H]1C)C2=O | 85%
6 | COc1ccc(CNc2nc(N(CCO)CCO)nc3c2ncn3C(C)C)cc1 | 79%
7 | O=[N+]([O-])c1ccc(-c2nc(-c3ccc(F)cc3)c(-c3ccncc3)[nH]2)cc1 | 82%
8 | COc1ccc(S(=O)(=O)N(CCO)c2ccccc2CN(C)C/C=C/c2ccc(Cl)cc2)cc1 | 43%
9 | N#Cc1cnc2cnc(NCc3cccnc3)cc2c1Nc1ccc(F)c(Cl)c1 | 7%
10 | CCN(CC)C(=O)c1ccc(Nc2nc(OCC3CCCCC3)c3nc[nH]c3n2)cc1 | 7%
11 | N#CCCc1ccc2c(c1)-c1[nH]c3ccc([N+](=O)[O-])cc3c1CC(=O)N2 | 23%
12 | O=C1Nc2ccccc2/C1=C1/Nc2ccccc2/C1=N\OCCC(O)CO (stereo unspecified) | 8%
13 | Cc1cc(Nc2nc(-c3ccccc3)nc3ccccc23)n[nH]1 | 13%
14 | O=C(Nc1cccc(Nc2nccc(Nc3cccc(C(F)(F)F)c3)n2)c1)C1CC1 | 42%
15 | O=c1c2ccccc2[nH]c(=S)n1CCN1CCC(=C(c2ccc(F)cc2)c2ccc(F)cc2)CC1 | 65%
16 | CN(C)CCCn1cc(C2=C(c3c[nH]c4ccccc34)C(=O)NC2=O)c2ccccc21 | 43%
